Source: PubChem BioAssay
The list is not random: actives were taken first. Their share in the collection is about 3.3%.
ERa SRC1 inh: blocks coactivator binding to human estrogen receptor alpha. P03372. TR-FRET ER-alpha LBD / SRC-1 peptide, estradiol-bound. inhibition, % at 25.6 µM. hit rate 1.7% among 86,000. AID 629; in the data active = inhibition above about 50%;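 note: 0% = receptor plus peptide control and 100% = peptide only without receptor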
ERa SRC1 pot: enhances coactivator binding to human estrogen receptor alpha. coactivator binding (% of control), % at 25.6 µM. hit rate 1.3% among 86,000. TR-FRET ERalpha-LBD/SRC-Cy5 coactivator binding, 2 h; 100 = basal binding, no effect. AID 639. P03372; in the data active = activity above about 200%;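 note: binding measured in presence of low estradiol as agonist stimulus; 0% = peptide alone without receptor and 100% = receptor with peptide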
Calb biofilm kill: kills Candida albicans biofilms; C. albicans biofilm + clotrimazole, Alamar Blue; inhibition, % at 6 µM; hit rate 0.14% among 85,000;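 active = inhibition above 20%; inactive = inhibition below 20%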;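 note: preformed 24 hr biofilms exposed to compound for 48 hr; 0% = biofilm without compound and 100% = blank killed by clotrimazole plus chlorhexidine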
Smad3 inh: blocks human Smad3 binding to FoxH1 peptide. hit rate 0.29% among 88,000. AID 630. P84022. TR-FRET Smad3/Dy647-FoxH1 peptide binding, europium anti-His. inhibition, % at 25 µM;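 active = compounds that reduce the energy-transfer binding signal between the protein and its labelled peptide by more than half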;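 note: 0% = Smad3 plus labelled peptide maximal FRET and 100% = peptide-only background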
ERb SRC1 inh: blocks coactivator binding to human estrogen receptor beta; inhibition, % at 25.6 µM; TR-FRET ER-beta LBD / SRC1-Cy5 peptide binding; receptor agonist-loaded with 1 µM estradiol; Q92731; hit rate 1.3% among 86,000; AID 633;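 active = compounds whose percent inhibition of the receptor-coactivator binding signal exceeds about 50% in the single-dose screen, limit read from the data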;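 note: 0% = receptor plus peptide wells without compound and 100% = peptide-only wells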
FAK blocker: blocks human focal adhesion kinase activity. AID 727. inhibition, %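 (tested at 7 µM)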. biochemical FAK kinase activity assay. hit rate 0.84% among 97,000; in the data active = inhibition above about 19%;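 note: 0% = DMSO and 100% = reference compound high control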
Target sequence (Q05397 whole entry, looked up): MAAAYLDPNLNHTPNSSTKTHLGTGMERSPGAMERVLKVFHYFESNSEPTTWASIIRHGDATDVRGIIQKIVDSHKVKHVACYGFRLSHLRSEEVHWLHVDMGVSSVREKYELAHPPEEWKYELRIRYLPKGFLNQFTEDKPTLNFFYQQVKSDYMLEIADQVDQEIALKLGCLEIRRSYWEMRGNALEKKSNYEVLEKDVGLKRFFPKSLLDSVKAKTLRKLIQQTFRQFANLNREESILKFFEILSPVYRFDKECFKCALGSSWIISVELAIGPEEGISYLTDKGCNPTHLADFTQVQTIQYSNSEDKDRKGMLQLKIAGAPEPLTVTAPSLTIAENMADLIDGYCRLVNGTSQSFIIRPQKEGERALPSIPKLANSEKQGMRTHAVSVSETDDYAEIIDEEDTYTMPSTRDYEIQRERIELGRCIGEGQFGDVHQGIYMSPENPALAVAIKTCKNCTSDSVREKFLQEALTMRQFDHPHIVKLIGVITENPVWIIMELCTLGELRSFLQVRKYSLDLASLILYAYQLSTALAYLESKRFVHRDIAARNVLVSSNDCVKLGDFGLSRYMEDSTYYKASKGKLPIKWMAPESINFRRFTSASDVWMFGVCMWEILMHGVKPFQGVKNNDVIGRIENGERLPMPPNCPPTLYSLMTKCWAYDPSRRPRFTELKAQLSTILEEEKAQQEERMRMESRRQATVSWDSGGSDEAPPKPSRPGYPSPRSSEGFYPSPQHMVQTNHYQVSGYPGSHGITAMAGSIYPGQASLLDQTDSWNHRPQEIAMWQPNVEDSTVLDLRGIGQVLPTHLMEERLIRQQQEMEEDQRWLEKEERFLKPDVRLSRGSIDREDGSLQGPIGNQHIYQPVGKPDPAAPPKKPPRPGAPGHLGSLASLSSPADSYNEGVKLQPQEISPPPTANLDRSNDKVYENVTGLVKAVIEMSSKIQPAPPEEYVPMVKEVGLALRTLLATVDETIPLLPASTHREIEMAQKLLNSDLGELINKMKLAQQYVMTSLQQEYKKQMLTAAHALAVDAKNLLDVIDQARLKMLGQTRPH
An asterisk follows results filed as active; [ ] = dose if it differs, or a comment.

C[C@@H]1c2ccccc2Cn2cc3c(c21)C(=O)c1cccc(OP(=O)(O)OCc2ccccc2)c1C3=O was read as Smad3 inh 1.
For CC1CC(C)CN(S(=O)(=O)c2ccc(F)c(C(=O)Nc3ccc(Cl)cc3F)c2)C1 (centres undefined) the results were ERa SRC1 inh 2, ERa SRC1 pot 121, Calb biofilm kill 46*, Smad3 inh -5, ERb SRC1 inh -2 and FAK blocker -2.
O=C(Nc1ccccc1)c1ccc(N2CCN(c3ccccn3)CC2)c(S(=O)(=O)N2CCOCC2)c1 was read as ERa SRC1 inh 27, ERa SRC1 pot 340*[fluorescence artefact?], Calb biofilm kill 0, Smad3 inh 3, ERb SRC1 inh 27 and FAK blocker -2.
`CC(C)CCN1CC(O)=C(c2nc(-c3ccc(Cl)cc3)cs2)C1=N` gave ERa SRC1 inh 24, ERa SRC1 pot 219*, Calb biofilm kill -1, Smad3 inh -44, ERb SRC1 inh 28 and FAK blocker 2.
CCOC(=O)CSc1nc2cc(OCC)ccc2cc1C#N was read as ERa SRC1 inh 12, ERa SRC1 pot 351*[fluorescence artefact?], Calb biofilm kill 5, Smad3 inh 5 and ERb SRC1 inh 18.
COC(=O)c1ccc(CSc2nc3c(cnn3-c3ccc(Cl)cc3)c(=O)[nH]2)o1 was read as ERa SRC1 inh -37, ERa SRC1 pot 343*[fluorescence artefact?], Calb biofilm kill 7, Smad3 inh -1, ERb SRC1 inh -12 and FAK blocker 3.
Screening N/C(=N\OC(=O)C1CCCCC1)c1ccccn1 returned FAK blocker -6.
Screening Cn1c(SCC(=O)NCc2ccco2)nnc1-c1ccccc1 returned ERa SRC1 inh -15, ERa SRC1 pot 86, Calb biofilm kill 7, Smad3 inh 7, ERb SRC1 inh 0 and FAK blocker -1.
`Cc1nnc(SCC(=O)Nc2sccc2C#N)n1Cc1ccccc1` gave FAK blocker 2.
N=c1ccn2c(n1)O[C@H]1[C@@H](OP(=O)(O)O)[C@H](CO)O[C@H]12 was read as Smad3 inh 1.
Cc1ccc(NC(=O)c2oc3ccc(S(=O)(=O)N4CCC5(CC4)OCCO5)cc3c2C)cc1C was read as Calb biofilm kill 4.
For O=C(NCc1ccco1)C1Cc2ccccc2CN1S(=O)(=O)c1ccccc1F (centres undefined) the results were ERa SRC1 inh 49, ERa SRC1 pot 202*[fluorescence artefact?], Calb biofilm kill -2, Smad3 inh -27, ERb SRC1 inh 40 and FAK blocker 4.
Screening C/C(N)=C(/C#N)C(=O)CSc1nnc(-c2ccc(OC(F)F)cc2)o1 returned ERa SRC1 inh 56*, ERa SRC1 pot 58, Calb biofilm kill 1, Smad3 inh 6, ERb SRC1 inh 62* and FAK blocker 4.
Screening O=C(CSc1nc2ccc(NC(=O)CSc3nnnn3Cc3ccccc3)cc2s1)Nc1ccccc1 returned ERa SRC1 inh 41, ERa SRC1 pot 116, Smad3 inh 7, ERb SRC1 inh 23 and FAK blocker 2.
`O=C(CSc1nnnn1-c1ccccc1F)Nc1nc2ccccc2s1` gave FAK blocker -1.
Screening O=C(O)Cc1c[nH]c2ccc(F)cc12 returned Smad3 inh -1.
CSc1nc2nccc(-c3ccc(-c4ccccc4)cc3)n2n1 was read as ERa SRC1 inh 40, ERa SRC1 pot 220*, Calb biofilm kill 2, Smad3 inh 14, ERb SRC1 inh 13 and FAK blocker 4.
Screening O=C(Nc1cccnc1)c1ccc(S(=O)(=O)N2CCCCCC2)cc1 returned ERa SRC1 inh 52*[fluorescence artefact?], ERa SRC1 pot 21, Calb biofilm kill 3, Smad3 inh 7, ERb SRC1 inh 47 and FAK blocker 3.
CC(=O)Nc1ccc(OC(F)(F)C(F)F)c(NC(C)=O)c1 was read as FAK blocker -1.
`Cc1ccc2nc(Nc3nc(-c4ccccc4)cc(=O)[nH]3)nc(C)c2c1` gave FAK blocker 12.
For Cc1cnn(-c2ccc3nnc(-c4ccc(Br)cc4)n3n2)c1 the results were ERa SRC1 inh 36, ERa SRC1 pot 284*[fluorescence artefact?], Calb biofilm kill 7, Smad3 inh 27 and ERb SRC1 inh 36.
`S=c1[nH]nc(-c2cccnc2)o1` gave ERa SRC1 inh -13, ERa SRC1 pot 118, Calb biofilm kill 3, Smad3 inh -5, ERb SRC1 inh -2 and FAK blocker 1.
Cc1ccc(OCCNC(=O)c2ccco2)cc1C was read as ERa SRC1 inh -3, ERa SRC1 pot 118, Calb biofilm kill 5, Smad3 inh -2, ERb SRC1 inh 1 and FAK blocker 11.
C[C@H](NCCN(C)C)[C@@H]1CC[C@@H]2[C@H]3CCc4cc(O)ccc4[C@@H]3CC[C@]21C was read as Smad3 inh -16.
For COc1c(O)ccc2c1CN1CCc3cc4c(cc3[C@@H]1C2)OCO4 the results were Smad3 inh 2.
For c1ccc(-c2oc3ncnc(NCCCN4CCOCC4)c3c2-c2ccccc2)cc1 the results were ERa SRC1 inh -4, ERa SRC1 pot 101, Calb biofilm kill 4, Smad3 inh 10, ERb SRC1 inh 8 and FAK blocker 17.
For CCCc1nc2sc3c(SCC(=O)NCc4ccco4)ncnc3c2c2c1CCC2 the results were ERa SRC1 inh 44, ERa SRC1 pot 255*[fluorescence artefact?], Calb biofilm kill 7, Smad3 inh 8 and ERb SRC1 inh 48.
For CCOC(=O)C1CCCN(CC(=O)/C=C2/N(C)c3ccccc3C2(C)C)C1 (centres undefined) the results were ERa SRC1 inh -1, ERa SRC1 pot 103, Calb biofilm kill 7, Smad3 inh 2, ERb SRC1 inh 1 and FAK blocker 2.
`O=C(CSc1nnc(-c2cccs2)n1-c1ccccc1)N1CCc2ccccc21` gave ERa SRC1 inh 12, ERa SRC1 pot 925*[fluorescence artefact?], Calb biofilm kill 6, Smad3 inh inactive, ERb SRC1 inh -1 and FAK blocker -42.
O=C(Nc1ccccc1F)C1CCCN(S(=O)(=O)c2cccc3cccnc23)C1 (centres undefined) was read as ERa SRC1 inh 3, ERa SRC1 pot 123, Calb biofilm kill 3, Smad3 inh -5, ERb SRC1 inh 53*[fluorescence artefact?] and FAK blocker -10.
Screening Cn1nc(CC(=O)Nc2ccc(N3CCN(C(=O)OC(C)(C)C)CC3)cc2)c2ccccc2c1=O returned ERa SRC1 inh 72*[fluorescence artefact?], ERa SRC1 pot 68, Calb biofilm kill 6, Smad3 inh 0 and ERb SRC1 inh 39.
O=C(O)CCN1C(=O)C2CCCCC2C1=O (centres undefined) was read as ERa SRC1 inh -8, ERa SRC1 pot 108, Calb biofilm kill 37*, Smad3 inh -6, ERb SRC1 inh 0 and FAK blocker -3.
